Screening results from PubChem.
Pf growth 48h – P. falciparum growth inhibition at 48 hours (one generation) | P. falciparum luciferase growth in erythrocytes, 48 h | Potency, µM (series often up to 28.7 µM), actives largely listed as inhibitors | 5.9% of 310,000 active | AID 504832; active = well fitted inhibition curve with a large enough effect; inconclusive = small, poorly fitted or top-dose-only effect, or another doubt; inactive = no such curve, though single readings can be large or run the other way
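In quantitative HTS format, infected erythrocytes bearing luciferase-reporter parasites were treated for a single generation at 37 C. Luminescence after adding detection reagent served as the growth measure.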
Pf growth 96h – P. falciparum growth inhibition at 96 hours. P. falciparum luciferase reporter growth, 96 h. Potency, µM (titrated, usually from 28.7 µM), hits mostly inhibitors. 6.9% of 320,000 active; active = well fitted inhibition curve with a large enough effect; inconclusive = small, poorly fitted or top-dose-only effect, or another doubt; inactive = no such curve, though single readings can be large or run the other way
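Erythrocytes infected with luciferase-expressing P. falciparum were dispensed at 2% hematocrit and 0.05% parasitemia (final), then incubated with compounds 96 hours at 37 C in 5% CO2. Luminescence after detection reagent addition reported growth.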
SARS PLpro yeast – blocks SARS-CoV papain-like protease in a yeast assay | S. cerevisiae expressing SARS-CoV PLpro, growth rescue | Potency, µM (top dose mostly 32.9 µM), most hits filed as activators | 0.19% of 330,000 active | AID 485353; note: nearly all actives have a fitted effect of over 55% in size
NS1 inh – blocks influenza NS1 protein function; Potency, µM (doses to about 46.1 µM); 0.4% of 270,000 active; note: actives are rising curves; nearly all actives have a fitted effect of over 50% in size
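A cell-based growth assay was used: compounds that relieve NS1-induced slow growth of budding yeast raise OD600. Assay medium was yeast nitrogen base with ammonium sulphate and -URA supplement, pH 6.0, with 2% galactose.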
Flu NS1 inh – influenza NS1 function inhibition validation; shares compounds with NS1 inh; influenza NS1 function cell assay, 15-point titration; activity change, negative = inhibition, % at 32.9 µM; 1,400 tested, under 10 active
Flu PR8 replic – influenza NS1 inhibitors: inhibition of influenza A/PR/8/34 replication; shares compounds with NS1 inh; 30% of 95 active; virus titer (log TCID50), log10 TCID50 at 5 µM; AID 504647; MDCK infected influenza A/PR/8/34, virus titer TCID50; active compounds read low; call rule not given here
Large screens that a line does not name were inactive (follow-up assays come after a bar, where shown). Rows were chosen to be rich in hits. Some 10% of all compounds tested hit in one or more screens of this group. Unless noted, calls come from the whole dose curve.

COc1cc(NC(=S)N2CCN(c3ccccn3)CC2)cc(OC)c1OC	none
O=C(CCn1c(=O)c2ccccc2n(Cc2cccnc2)c1=O)NCc1ccc2c(c1)OCO2	none
Cc1nn(-c2ccccc2)c(C)c1NC(=O)COC(=O)Cc1ccccc1F	none (no result: NS1 inh)
Cc1cc(OCC(=O)NC(Cc2ccc(Cl)cc2)C(=O)O)c2c(C)c(C)c(=O)oc2c1 (configuration not stated)	NS1 inh 7.9µM | Flu NS1 inh inconclusive | Flu PR8 replic inactive
CC(NC(=O)c1ccc(NC(=O)CC2SC(N3CCCC3)=NC2=O)cc1)c1ccccc1 (configuration not stated)	Pf growth 48h inconclusive, Pf growth 96h inconclusive (no result: NS1 inh)
CC1(C)N=C(N)NC(Nc2ccc(Br)cc2)=N1	Pf growth 48h 5.22µM, NS1 inh 7.94µM (no result: Pf growth 96h) | Flu NS1 inh inactive
OC(COC(c1ccccc1)c1ccccc1)CN1CCc2ccccc2C1 (configuration not stated)	Pf growth 48h inconclusive, Pf growth 96h inconclusive
COc1cc(/C=N/NC(=S)N/N=C/c2cc(OC)c(OC)c(OC)c2)cc(OC)c1OC	NS1 inh 11.2µM | Flu NS1 inh inactive
COc1ccccc1-n1cc(-c2ccc(Br)cc2)[nH]c1=S	Pf growth 48h inconclusive, NS1 inh 4.47µM | Flu NS1 inh inactive
Cc1ccc(NC(=O)CCS(=O)(=O)c2ccccc2)cc1S(=O)(=O)N1CCCCCC1	Pf growth 96h inconclusive (no result: NS1 inh)
O=C(COC(=O)c1ccc[nH]c1=O)Nc1ccc(S(=O)(=O)N2CCCC2)cc1	NS1 inh 11.2µM | Flu NS1 inh inactive | Flu PR8 replic inactive
Cc1ccc(C)c(OCC(=O)NNC(=O)CCN2CCN(c3ccccc3)CC2)c1	Pf growth 96h inconclusive (no result: NS1 inh)
Cc1cccnc1NC(=O)C(c1ccccc1)c1ccccc1	none
O=C(CN1C(=O)NC2(CCCc3ccccc32)C1=O)NC1CCCCC1 (configuration not stated)	none (no result: NS1 inh)
CC(C)(C)NC(=O)c1ccccc1-c1nc2ccccc2s1	Pf growth 48h inconclusive, Pf growth 96h inconclusive, NS1 inh inconclusive | Flu NS1 inh inactive | Flu PR8 replic inactive
CCc1noc(C)c1C(=O)OC(C)C(=O)Nc1ccccc1OC (configuration not stated)	Pf growth 48h inconclusive (no result: NS1 inh)
O=C(N/N=C/CCc1ccccc1)c1ccc(CN2c3cccc4cccc(c34)S2(=O)=O)cc1	SARS PLpro yeast inconclusive, NS1 inh 8.91µM | Flu NS1 inh inactive
Cc1ccc(S(=O)(=O)Nc2ccccc2-c2ccccc2NS(=O)(=O)c2ccc(C)cc2)cc1	Pf growth 48h inconclusive, NS1 inh 10µM | Flu NS1 inh inactive | Flu PR8 replic inactive
N#Cc1ccccc1NC(=O)COC(=O)/C=C/c1cn(-c2ccccc2)nc1-c1ccc(Cl)cc1	none
Cc1cc2nc3c(=O)n(C4CCCCC4)c(=O)[nH]c3nc2cc1N	Pf growth 96h inconclusive, NS1 inh 7.94µM | Flu NS1 inh inactive
CCOC(=O)C(NCCCCl)c1ccccc1 (configuration not stated)	none (no result: Pf growth 48h)
O=C(NNC(=O)c1ccc(Br)cc1)c1ccncc1	NS1 inh inconclusive | Flu NS1 inh inactive
O=C(CCc1ccc(S(=O)(=O)NCc2ccccc2)cc1)NCc1ccc2c(c1)OCO2	none (no result: Pf growth 96h)
O=C(CN1CCc2ccccc2C1)NCc1ccco1	NS1 inh inconclusive (no result: Pf growth 96h) | Flu NS1 inh inactive
CC1CC(C)CN(c2ccc(C(=O)NCc3ccc4c(c3)OCO4)cc2[N+](=O)[O-])C1 (configuration not stated)	NS1 inh 10µM | Flu NS1 inh inactive
Cc1ccc2cccc(NC(=S)NC(=O)c3ccnn3C)c2n1	Pf growth 48h inconclusive, Pf growth 96h inconclusive, SARS PLpro yeast inconclusive, NS1 inh 15.8µM | Flu NS1 inh inactive
CC(C)OC(=O)/C(=C\c1ccc2c(c1)c1ccccc1n2C)NC(=O)c1ccccc1	Pf growth 48h 4.1µM, NS1 inh 10µM | Flu NS1 inh inactive
Cc1ccccc1S(=O)(=O)N1CCN(C)CC1	Pf growth 96h inconclusive
CCN1CCN(c2ccc(S(=O)(=O)N3CCCCC3)cc2NC(=O)c2sccc2C)CC1	Pf growth 48h inconclusive, Pf growth 96h inconclusive (no result: NS1 inh)
O=S(=O)(NCc1ccccc1)c1ccc2c(c1)OCCO2	none
Clc1cccc(CN2CCC(Cc3ccccc3)CC2)c1	NS1 inh inconclusive | Flu NS1 inh inactive
CN(c1ccccc1)S(=O)(=O)c1ccc2[nH]c(=O)oc2c1	NS1 inh inconclusive | Flu NS1 inh inactive
O=S(=O)(c1ccc(NC(=S)NCCC(c2ccccc2)c2ccccc2)cc1)N1CCOCC1	Pf growth 48h inconclusive, Pf growth 96h 8.3µM, NS1 inh 14µM | Flu NS1 inh inactive
Cc1c(NC(=O)c2ccc(N3CCCC3)c([N+](=O)[O-])c2)cccc1-c1nc2ccccc2s1	Pf growth 48h 10.4µM, Pf growth 96h inconclusive, NS1 inh 2µM | Flu NS1 inh inactive
O=[N+]([O-])c1ccc(N/N=C/c2cn(-c3ccccc3)nc2-c2ccccc2)cc1	Pf growth 48h 13.1µM, Pf growth 96h 4.65µM, NS1 inh inconclusive | Flu NS1 inh inactive
FC(F)Oc1ccc(NC(=S)NC2CCSc3ccccc32)cc1 (configuration not stated)	none
Cc1cc(Cl)cc(C)c1OCC(=O)NC1CCCCCC1	none (no result: Pf growth 48h, Pf growth 96h, NS1 inh)
COC(=O)c1ccc(Sc2ccccc2NS(=O)(=O)c2ccc(C)cc2)nc1	NS1 inh inconclusive | Flu NS1 inh inconclusive
CCC(C(=O)Nc1ccc(C(=O)O)cc1NC(=O)C(CC)c1ccccc1)c1ccccc1 (configuration not stated)	NS1 inh 11.2µM | Flu NS1 inh inactive
COc1ccc(/C(C)=N\NS(C)(=O)=O)c(OC)c1	NS1 inh inconclusive | Flu NS1 inh inactive
C=CCN1CC[C@]23c4c5ccc(O)c4OC2C(=O)CC[C@@]3(O)C1C5 (some centres not stated)	NS1 inh 12.6µM | Flu NS1 inh inactive
Cc1ccc2c(COC(=O)CNC(=O)c3ccco3)cc(=O)oc2c1C	none (no result: Pf growth 48h, Pf growth 96h, NS1 inh)
Cc1ccc(C(=O)OCC(=O)c2c[nH]c3ccccc23)cc1	none
COc1ccc(COc2cc(-c3cccc(OC)c3)nc3ccc(N)cc23)cc1	Pf growth 48h 14.7µM, Pf growth 96h 5.86µM, NS1 inh 4.47µM | Flu NS1 inh inactive
CN1CCN(S(=O)(=O)c2cccc(C(=O)Nc3ccccc3N3CCCC3)c2)CC1	none
CC1Cc2ccccc2N1C(=O)CSc1nnc(-c2ccccc2)c(-c2ccccc2)n1 (configuration not stated)	NS1 inh inconclusive | Flu NS1 inh inactive
CCOC(=O)c1cc(-c2ccccc2)sc1NC(=O)CN1C(=O)NC(CC)(c2ccc(F)cc2)C1=O (configuration not stated)	Pf growth 48h inconclusive, NS1 inh 11.2µM (no result: Pf growth 96h) | Flu NS1 inh inactive
Cc1ccc(S(=O)(=O)N(C)c2cc(S(=O)(=O)N3CCC(C)CC3)c(C)cc2C)cc1	Pf growth 48h 10.4µM, Pf growth 96h 11.7µM, NS1 inh 11.2µM | Flu NS1 inh inactive
COc1ccc(-c2nc(C#N)c(NCc3ccc(F)cc3)o2)cc1OC	Pf growth 48h inconclusive (no result: Pf growth 96h)
